CBFb-RUNX1 inh = blocks binding between human CBF-beta and RUNX1; AlphaScreen CBFb-His/RUNX1-biotin binding, biochemical; AID 1477; Potency, µM (series often up to 59.8 µM), inactives show at the top dose activity, negative = inhibition, actives largely listed as inhibitors; Q01196+Q13951; 230,000 tested, under 10 active; note: % of control where 0% means no effect
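Compounds were screened at multiple concentrations against a preformed CBF-beta(His)/RUNX1(biotin) complex (30 nM of each) for 15 min at room temperature, followed by 90 min with nickel and streptavidin beads and AlphaScreen reading.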
HTT cytoprotect = Huntington cell model cytoprotection by ATP luminescence. AID 1471. Potency, µM (titrated, usually from 56.4 µM), without a hit: cytoprotection (ATP increase), usual class: activators. PC12 HTT-Q103 induced, cytoprotection, ATP luminescence, 40 h. hit rate 0.14% among 230,000; note: potency is the fitted concentration of half-maximal effect; % of control where 0% means no effect; nearly all actives have a fitted effect of over 45% in size
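Huntington model: PC12 line, ecdysone-inducible HTTQ103 exon1–GFP, tebufenozide 100 nM. Test articles in a dose series. Endpoint luminescence from cellular ATP.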
ALDH1A1 block = ALDH1A1 (human) enzyme inhibition | P00352 | Purified ALDH1A1, NADH fluorescence, propionaldehyde substrate | Potency, µM (highest dose often 75.3 µM), without a hit: at the top dose activity, negative = inhibition, actives largely listed as inhibitors | hit rate 7.3% among 220,000 | AID 1030; active = well fitted inhibition curve with a large enough effect, not every such curve was filed as active; inconclusive = small, poorly fitted or top-dose-only effect, or another doubt; inactive = no such curve, though single readings can be large or run the other way;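 note: potency is the fitted concentration of half-maximal effect; plate controls were no enzyme wells and a reference inhibitor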
Target sequence (P00352 whole entry, looked up): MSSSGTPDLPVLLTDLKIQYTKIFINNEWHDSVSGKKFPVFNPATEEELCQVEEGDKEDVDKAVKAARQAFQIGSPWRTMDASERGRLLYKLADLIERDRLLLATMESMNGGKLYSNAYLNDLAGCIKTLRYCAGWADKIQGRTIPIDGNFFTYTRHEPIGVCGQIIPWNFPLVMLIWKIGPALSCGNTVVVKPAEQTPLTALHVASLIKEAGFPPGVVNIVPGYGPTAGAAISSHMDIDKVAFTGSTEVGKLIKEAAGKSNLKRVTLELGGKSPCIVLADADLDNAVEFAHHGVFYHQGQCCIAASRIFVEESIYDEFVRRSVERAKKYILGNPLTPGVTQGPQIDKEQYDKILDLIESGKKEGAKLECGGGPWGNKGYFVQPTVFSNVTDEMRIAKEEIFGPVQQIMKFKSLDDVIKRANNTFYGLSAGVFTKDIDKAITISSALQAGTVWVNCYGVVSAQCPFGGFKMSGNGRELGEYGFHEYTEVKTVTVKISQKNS
PNC assembly inh = perinucleolar compartment assembly inhibition; PC3M PTB-GFP, PNC prevalence imaging, 16 h; stronger effect = lower value; activity change (PNC), negative = inhibition, % at 10 µM; hit rate 3.1% among 140,000;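 active = readout at or below -70, meaning at least 70% loss of cells showing the perinucleolar compartment, a nuclear body marking cancer cells; inconclusive = readout between -30 and a set limit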;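 note: plate controls were DMSO wells for no effect and camptothecin positive control wells for full effect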
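Compounds are pinned in duplicate onto adhered PC3M cells stably expressing GFP-tagged PTB and incubated 16 h at 37 C. Cells are then fixed, nuclei stained with Hoechst, and PNC-positive cells counted.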
HPGD inh = blocks human HPGD enzyme activity | P15428 | purified HPGD, NADH fluorescence kinetic, PGE2 substrate | Potency, µM, without a hit: at the top dose activity change, negative = inhibition, most hits filed as inhibitors | hit rate 4.3% among 150,000; active = well fitted inhibition curve with a large enough effect, not every such curve was filed as active; inconclusive = small, poorly fitted or top-dose-only effect, or another doubt; inactive = no such curve, though single readings can be large or run the other way; note: potency is the fitted concentration of half-maximal effect; % is set by controls: 0 for no effect and ±100 for the full control effect
Target sequence (P15428 whole entry, looked up): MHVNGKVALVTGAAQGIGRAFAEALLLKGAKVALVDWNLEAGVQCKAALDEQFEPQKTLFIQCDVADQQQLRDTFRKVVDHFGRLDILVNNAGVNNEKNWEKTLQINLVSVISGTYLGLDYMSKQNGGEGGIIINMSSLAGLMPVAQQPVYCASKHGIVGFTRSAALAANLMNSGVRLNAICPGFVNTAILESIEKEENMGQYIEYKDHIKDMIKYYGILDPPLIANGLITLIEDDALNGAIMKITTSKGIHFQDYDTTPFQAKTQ
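20 nM HPGD preincubated 15 min at room temperature with compound in 50 mM Tris-HCl pH 8, 0.01% Tween 20. Started with 1 mM NAD+ and 30 uM prostaglandin E2; NADH fluorescence (360/450 nm) read 5 times over 30-s intervals, last minus first.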
HTT aggregate = inhibitors of mutant huntingtin aggregate formation in PC12 cells | PC12 HttQ103-GFP aggregates, Acumen cytometry, 40 h | Potency, µM (highest dose often 46.1 µM), inactives show at the top dose activity change, negative = inhibition, usual class: inhibitors | hit rate 1.1% among 220,000; note: potency is the fitted concentration of half-maximal effect; % is set by controls: 0 for no effect and ±100 for the full control effect; nearly all actives have a fitted effect of over 60% in size
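Compounds (qHTS titration) were added to PC12 cells expressing an ecdysone-driven HTT exon 1 Q103–GFP fusion after induction with 100 nM tebufenozide. Aggregate formation was measured as GFP objects in cell lysates.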
Numbers without * were called inactive; u = inconclusive; x = no result given; [ ] = another dose, or the depositor's remark. Compounds with a hit are over-represented: about 11% of the library has one in this group of screens. Unless noted, calls come from the whole dose curve; as a rule, active = well fitted curve in the direction sought with a large enough effect; inconclusive = small, poorly fitted or top-dose-only effect, or another doubt; inactive = no such curve, though single readings can be large; an effect the other way counts as inactive or inconclusive.

SMILES | CBFb-RUNX1 inh | HTT cytoprotect | ALDH1A1 block | PNC assembly inh | HPGD inh | HTT aggregate
CC(=O)Nc1ccc(S(=O)(=O)NNC(=O)c2cccc(Cl)c2)cc1 | 4% | x | -6% | x | x | -3%
COc1ccc(/C=N/N2C(=O)C3C4C=CC(CC4)C3C2=O)c(OC)c1 (centres undefined) | 12% | -13% | 2.2µM* | x | x | 24%
COc1ccc(C(=O)CSc2nn3c(=O)c(C(C)(C)C)nnc3s2)cc1 | -2% | 27% | 0.4µM* | u | -16% | u
COc1cc(OC)cc(C(=O)NC2CCN(CC(=O)Nc3cccc4ccccc34)CC2)c1 | 6% | -8%[10 µM] | 3% | 6 | -22% | 15%
O=C(O)COc1ccc(/C=N/n2cnc3scc(-c4cccs4)c3c2=O)cc1 | -1% | 22%[10 µM] | 7.1µM* | 28 | -23% | 25%
CCOc1ccc2c(c1)C(N(CCN1CCOCC1)C(=O)Nc1ccccc1)CC(C)(C)O2 (centres undefined) | -6% | -57% | 1% | x | x | 1%
Brc1ccc2c(c1)C(C1=NCCN1)c1ccccc1CS2 (centres undefined) | 15% | x | 3% | -109* | 4% | -12%
COc1ccc(NC(=O)C2C3C=CC(C3)C2C(=O)NCc2ccco2)cc1 (centres undefined) | 11% | 6% | -15% | 11 | 25µM* | 8%
COc1ccccc1Cn1c(=S)[nH]c2cc(C(=O)NCCN3CCOCC3)ccc2c1=O | 10% | -11%[0.074 µM] | 20µM* | u | x | 28%
O=C(c1ccc2ccccc2c1)N1CCN(c2ccc(C(F)(F)F)cn2)CC1 | 5% | 7%[10 µM] | 16µM* | 10 | -21% | u
Cc1ccc(-n2nnnc2SCC(=O)c2cc(C)n(-c3cc(C)on3)c2C)c(C)c1 | -28% | -43% | 2.2µM* | u | -18% | -25%
O=C(Cc1cccs1)Nc1nnc(SCC(=O)N2CCCCC2)s1 | 3% | 21%[10 µM] | 16% | u | -20% | 4%
CN(C)S(=O)(=O)c1ccc(C(=O)NCc2nnc(SCC(=O)Nc3ccc(F)cc3)n2-c2ccc(F)cc2)cc1 | -25% | 11%[10 µM] | 7.1µM* | 37 | -12% | 0%
N#CC1=C(N)NC(SCc2ccc(Cl)cc2)=C(C#N)C12CCCCC2 | -13% | -98% | 13µM* | -27 | -25% | u
CCc1ccc2[nH]c(=O)c(C(c3nnnn3CCOC)N3CCN(c4ccc(F)cc4)CC3)cc2c1 (centres undefined) | 1% | -15% | u | u | -11% | u
Cc1cc(=O)[nH]c(SCC(=O)O)c1C#N | 5% | -15% | -7% | -23 | x | 6%
Cc1ccc(OCCCC(=O)NCc2ccco2)cc1 | -5% | -1% | 4% | 57 | 25µM* | -2%
NCCC[C@@H](CC(=O)N[C@@H]1CCCC[C@H]1C(=O)N[C@H](CC(=O)N[C@@H](CCC(=O)O)CC(=O)O)Cc1c[nH]c2ccccc12)NC(=O)C[C@H](Cc1ccccc1)NC(=O)[C@@H]1CNCC[C@H]1N | 11% | -40% | -6% | x | -11% | x
O=C(CSc1nnnn1-c1ccc(Cl)cc1)NC(=O)Nc1ccc2c(c1)OCCO2 | 5% | 22%[10 µM] | -1% | 11 | -11% | -1%
N#CC1=C2SCN(Cc3ccccc3)CN2C(=O)CC1c1ccc2c(c1)OCO2 (centres undefined) | -19% | -24%[0.074 µM] | 7.9µM* | 29 | 25µM* | 11%
CCCC(=O)N1CCN(c2ccc(C(=O)c3ccc(OC)c(Br)c3)cc2F)CC1 | -1% | -3% | 1% | 1 | -11% | -6%
Cc1ccc(C(C)C)cc1NC(=O)Nc1ccc([N+](=O)[O-])cc1 | -11% | 9%[10 µM] | x | x | x | 0%[9.22 µM]
CC(=O)c1c(C)nc(-c2ccc(Cl)cc2)nc1NC(=O)C(C)C | 6% | -5%[1.9 µM] | -5% | -13 | u | -9%
N#C/C(=C\c1ccc(-c2cccc([N+](=O)[O-])c2)o1)C(=O)N1CCOCC1 | 10% | 1%[10 µM] | -14% | x | x | -4%[9.22 µM]
COC(=O)c1ccccc1NC(=O)/C=C/C(=O)O | -1% | x | 1% | -84* | -9% | u
SMILES | CBFb-RUNX1 inh | HTT cytoprotect | ALDH1A1 block | PNC assembly inh | HPGD inh | HTT aggregate
O=C(O)C(Cl)(c1ccccc1)c1ccccc1 | x | 2%[10 µM] | -10%[13.5 µM] | x | -4% | x
Cc1oc(-c2ccccc2Cl)nc1CSc1nc2c(c(=O)[nH]1)CCCC2 | -2% | 0%[10 µM] | x | x | x | -34%[9.22 µM]
O=C1CCC/C1=c1\s/c(=C\c2cccnc2)c(=O)n1-c1ccccc1 | -11% | 23%[10 µM] | 6.3µM* | -10 | -13% | -30%
O=c1c(-c2cccs2)nc2cnc(N3CCNCC3)nc2n1CCc1ccccc1 | x | 0% | u | x | x | x
NNC(=O)CSCc1nc(-c2ccccc2)cs1 | 2% | 28%[10 µM] | -4% | x | x | 0%[9.22 µM]
O=C(Cc1cccs1)N1CCN=C1SCc1ccc(Br)cc1 | 5% | 16% | -4% | x | x | 12%
Cc1cc(C(=O)COC(=O)c2ccc(O)cc2)c(C)n1Cc1ccco1 | u | 22%[10 µM] | 7.9µM* | 27 | -20% | 7%
O=C1c2ccccc2C(=O)N1c1ccc(Cc2ccc(N3C(=O)c4ccccc4C3=O)cc2)cc1 | x | 16%[10 µM] | -1%[13.5 µM] | x | 2% | x
CC(C)CNS(=O)(=O)c1ccc(CCC(=O)NCc2ccco2)cc1 | 11% | 0%[1.9 µM] | 2µM* | 0 | -21% | 9%
CCN(CC)c1ccc(/C=C2\C(=O)c3ccc(C(=O)O)cc3C2=O)cc1 | -24% | 9%[10 µM] | 3.2µM* | u | 2.8µM* | 22%
COc1ccccc1/C=C\C=N\n1c(-c2ccc(Cl)cc2Cl)n[nH]c1=S | u | 22%[10 µM] | -4% | 20 | 4µM* | u
CCCCCC(O)(CCN1CCCCC1)c1ccc(OCC)cc1 (centres undefined) | -9% | -42% | 1.8µM* | x | x | -20%
NC(=O)[C@@H]1CCCN1 | 6% | 19% | 8% | x | -6% | x
C=CCNC(=O)c1c(Cl)cccc1Cl | 11% | -16% | u | -4 | u | 0%
Cc1c(Cl)cccc1N=Cc1ccc([N+](=O)[O-])s1 | -14% | -104% | u | u | -7% | u
CNS(=O)(=O)c1ccc(OC)c(-c2nnc3c4ccccc4c(C)nn23)c1 | 2% | -73% | u | u | 16µM* | 18%
CN(c1cccc(NC(=O)COc2ccccc2)c1)S(C)(=O)=O | 4% | -30%[10 µM] | -8% | -111* | -17% | u
O=S(=O)(N/N=C1/CC(c2ccccc2)Oc2ccccc21)c1ccc(Br)cc1 (centres undefined) | -2% | -42% | 22µM* | u | -18% | -1%[1.84 µM]
C=CCN1C(=O)C(O)(CC(=O)c2ccc(-n3cccc3)cc2)c2ccccc21 (centres undefined) | -17% | -14%[0.074 µM] | 0.5µM* | u | -17% | u
Cc1ccc(NC(=O)CCNS(=O)(=O)c2cccc3nonc23)cc1 | 0% | 8% | u | 24 | -1% | u
CC(CCc1ccccc1)NC(=O)/C=C/c1ccc(F)cc1 (centres undefined) | -5% | -46% | u | x | x | -13%
O=C(CSc1nc2ccccc2s1)NNC(=O)Nc1ccc(Cl)c(Cl)c1 | 4% | 18%[10 µM] | 2% | u | -6% | -2%
CC(=O)Nc1ccc(S(=O)(=O)Nc2nc3ccccc3nc2N2CCCC2)cc1 | 4% | 23%[1.9 µM] | 11µM* | -6 | -21% | 5%
CCC[C@@H]1O[C@@H]2C[C@@H]3[C@@H]4CCC5=CC(=O)C=C[C@@]5(C)[C@H]4[C@H](O)C[C@@]3(C)[C@@]2(C(=O)CO)O1 | x | 10%[1.9 µM] | x | x | x | x
